# Assay outcomes (PubChem)
# Nrf2 inh: Nrf2 qHTS screen for inhibitors; Potency, µM (doses to about 46 µM), hits mostly inhibitors; 360,000 tested, 2.1% active; A549 ARE-Fluc reporter, luciferase luminescence, 18-24 h; also: nearly all actives have a fitted effect of over 60% in size
#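 Concentration-response testing used A549 ARE_Fluc cells at 5000 cells/well. Following an 18-24 h compound incubation, viability was read by fluorescence (Ex 405/Em 525) and luciferase output by luminescence.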
# A549 tox: Nrf2 qHTS screen for inhibitors: counterscreen for cytotoxicity; A549 ARE-Fluc cells, CellTiter-Fluor viability, 18-24 h; Potency, µM (highest dose often 46 µM), most hits filed as inhibitors; 390,000 tested, 0.16% active; AID 504648, 2011
#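 A549 ARE_Fluc cells in 5% FBS OPTI-MEM were exposed to compounds in concentration-response for 18-24 h at 37 deg C. Viability was read by CellTiter-Fluor fluorescence (Ex 405/Em 525) after 30 min, before the luciferase read.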
# Nrf2 ARE act: qHTS of Nrf2 Activators. 410,000 tested, 0.31% active. Potency, µM (top dose mostly 46.1 µM), most hits filed as activators. AREc32 ARE-luciferase reporter (MCF7-derived line), luminescence, 24 h. AID 624171, 2012; also: nearly all actives have a fitted effect of over 65% in size
#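 Luminescent ARE reporter assay in AREc32_Fluc cells: overnight plating at 37 deg C, 24 hr compound incubation, Steady-Glo added, 30 min RT before reading.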
# miR-21 reporter: qHTS Assay for Modulators of miRNAs and/orActivators of miR-21. HeLa miR-21 FLuc reporter, luciferase, 48 h. Potency, µM (titrated, usually from 38.3 µM), usual class: activators. 340,000 tested, under 10 active. AID 2288, 2010;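 also: miR-21 action dims this reporter so a rising signal means less miR-21 action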
#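 HeLa cells stably expressing CMV-driven firefly luciferase with a downstream miR-21 binding sequence, endogenously expressing miR-21, were treated with titrations (up to about 40uM final) for 48 hours at 37 degree Celsius. Luciferase luminescence was read after lysis.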
# Mito fusion yeast: qHTS Assay for Small Molecule Inhibitors of Mitochondrial Division or Activators of Mitochondrial Fusion; S. cerevisiae fusion-defective mutant growth rescue, CellTiterGlo 48 h; Potency, µM (highest dose often 46.1 µM), usual class: activators; 320,000 tested, 0.23% active; AID 485298, 2010; also: nearly all actives have a fitted effect of over 45% in size
#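 Compounds are tested for their ability to restore growth of mitochondrial fusion-defective yeast strains at non-permissive 37C in YPEG medium over 48 hours. Viability is quantified by luciferase luminescence.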
# Numbers stand for hits; . = inactive; ? = inconclusive; / = not tested or not shown; [ ] = dose if it differs, or a comment. Hits are enriched below; roughly 2.3% of the tested compounds scored in any of these assays. Calls follow the shape of the dose curve; as a rule, active = well fitted curve in the direction sought with a large enough effect; inconclusive = small, poorly fitted or top-dose-only effect, or another doubt; inactive = no such curve, though single readings can be large; an effect the other way counts as inactive or inconclusive.
SMILES,Nrf2 inh,A549 tox,Nrf2 ARE act,miR-21 reporter,Mito fusion yeast
Cc1ccc(C(C)(C)C)cc1S(=O)(=O)N1CC(=O)Nc2ccccc21,26µM,?,.,.,.
Cc1ccc(C(=O)c2coc3cc([N+](=O)[O-])c(O)c([N+](=O)[O-])c23)cc1,?,21µM,.,.,.
CCc1ccccc1NC(=O)Cn1cc(S(=O)(=O)N2CCCC2)c(S(=O)(=O)N2CCCC2)c1,.,.,.,.,/
O=S(=O)(c1ccc2c(c1)OCCO2)N1CCN(S(=O)(=O)c2ccc3nc(Cl)c(Cl)nc3c2)CC1,.,.,/,/,/
Cc1ccc(-n2c(-c3ccccc3)nsc2=NC#N)cc1,.,.,/,/,/
CC(=O)Nc1ccc(SCC(CC(C)C)N2CCN(C)CCC2=O)cc1 (stereo not drawn),.,.,/,/,/
Cc1ccc(NC(=O)c2c(C)oc3ncn(C)c(=O)c23)cc1F,/,.,.,.,/
Cc1nc(-c2ccc(S(=O)(=O)Nc3ccc(C)c(C)c3)s2)cs1,.,.,/,/,/
COc1ccc(Cn2c(SCc3ccc(C(=O)NC4CCCCC4)cc3)nc3ccncc32)cc1,13µM,.,.,?,/
CC(=O)c1c(C)[nH]c(C(=O)OCC(=O)Nc2ccc(C)cc2[N+](=O)[O-])c1C,5.8µM,.,.,.,.
N/C(=N\OC(=O)c1cccc(Cl)c1)c1ccncc1,.,.,11µM,.,.
COc1cccc(CNC(=O)CCCCCn2c(=O)[nH]c3cc(OC)c(OC)cc3c2=O)c1,.[9.27 µM],.,.,.,/
COc1ccc(Cc2nc3c4cnn(-c5ccccc5Br)c4ncn3n2)cc1,.,.,.,.,/
Cc1ccc(NC(=O)CCCCCN2C(=O)[C@@H]3Cc4ccccc4CN3C2=O)c(Cl)c1,23µM,.,.,.,.
Cc1ccc(S(=O)(=O)N(C)c2ccc(OCC(=O)Nc3nc4ccccc4s3)cc2)cc1,21µM,.,.,.,.
O=C(Nc1ccc2oc(-c3ccccc3F)nc2c1)c1ccc2c(c1)OCCO2,13µM,?,.,.,.
CCCCN(CC)CCNC(=O)c1nn(C)c2c1CS(=O)(=O)c1ccccc1-2,.,.,.,.,/
Cc1ccn2c(Nc3ccc4c(c3)OCCO4)c(-c3cccs3)nc2c1,.,.,.,.,/
Cc1nc2c(c(C)c1CCC(=O)N1CCN(c3ccccc3)CC1)c(=O)n(C)c(=O)n2C,.,.,.,.,/
COc1cc(NC(=S)NCc2cccs2)cc(OC)c1,.,.,.,.,.
O=C(NCc1ccc(Cl)cc1)c1ccc2c(c1)N(Cc1ccccc1F)C(=O)c1ccccc1S2=O (stereo not drawn),.,.,.,.,/
O=[N+]([O-])c1ccccc1N/N=C/c1c[nH]c2ccccc12,?,.,3.5µM,.,.
COc1ccc(NC(=O)COc2ccc(N(C)S(=O)(=O)c3ccc(C)cc3)cc2)cc1,?,.,.,.,.
CNc1ccc(Br)cc(C(=O)/C=C/c2ccc(OC)cc2)c1=O,.,.,?,.,.
Cc1cc(C)cc(OCC(=O)N2N=C(c3cccnc3)CC2(O)C(F)(F)F)c1 (stereo not drawn),23µM,.,.[9.22 µM],.,.
SMILES,Nrf2 inh,A549 tox,Nrf2 ARE act,miR-21 reporter,Mito fusion yeast
CN(C(=O)CSc1nnc(-c2ccccc2F)o1)c1ccccc1,?,.,.,/,.
Cc1ccc(NC(=O)c2ccc(NS(=O)(=O)/C=C/c3ccccc3)cc2)nc1,21µM,.,.,.,.
S=C(NCC1CCCO1)N1CCN(c2nc(-c3ccccc3)cs2)CC1 (stereo not drawn),13µM,.,.,.,.
CCC1(c2ccccc2)SC(N)=NC1=O (stereo not drawn),.,.,.,/,/
O=C(CSc1ncnc2ccccc12)c1ccco1,.,.,2.8µM,.,.
O=C(Nc1ccc2c(c1)OCCO2)c1ccc2ccccc2n1,?,.,7.9µM,.,.
O=C1CCCC2=C1C1O[C@](CCCCN3C(=O)c4ccccc4C3=O)(Cc3c1ccc1ccccc31)O2,/,/,/,.[7.66 µM],.[9.22 µM]
COc1cccc(CNC(=O)CSC2=Nc3ccccc3C3=NC(C)C(=O)N23)c1OC (stereo not drawn),/,.,.,?,/
O=c1c(Cl)c(N/N=C/c2ccc(Cl)cc2)cnn1-c1ccccc1,.,.,?,.,8.9µM
COc1ccc(CCNC(=O)c2ccc(Cl)c(S(=O)(=O)N(C)c3ccccc3)c2)cc1,18µM,.,.,.,.
Cc1sc2ncnc(N3CCC(C(=O)N(C)CC(=O)Nc4ccc(Cl)c(C(F)(F)F)c4)CC3)c2c1C,10µM,?,.,/,.
Clc1ccccc1-c1nn2c(-c3cc(-c4ccccc4)n[nH]3)nnc2s1,23µM,.,/,/,/
CC1=C(C(=O)OC2CCCC2)C(c2c(F)cccc2Cl)CC(=O)N1 (stereo not drawn),?,.,.,.,/
CCNc1ccc(Br)cc(C(=O)/C=C/c2ccc(Cl)cc2Cl)c1=O,26µM,?,?,.,.
COc1ccc(S(=O)(=O)N(C)c2ccc(C(=O)N3CCCCC3)cc2)cc1OC,12µM,.,.,.,.
Clc1ccc2[nH]c3c(N4CCC5(CC4)OCCO5)ncnc3c2c1,21µM,.,.,.,.
Cc1cc(C)n(CC(O)Cn2c3ccccc3c3ccccc32)n1 (stereo not drawn),.,.,.,.,16µM
COc1ccc2[nH]c3c(c2c1)CCN1C(=O)C(CC(=O)NCCC2=CCCCC2)C[C@H](C(=O)N2CCCCC2)[C@@]31CCc1ccccc1 (stereo partly drawn),18µM,.,.,/,/
COc1ccc(C(=O)Cn2nnc(-c3ccccc3NC(=O)c3ccco3)n2)cc1,18µM,?,.,.,.
Oc1cccc2ccc(/C=C/c3c(F)cccc3Cl)nc12,.,.,1µM,.,.
CCCN1CNc2c(c(=O)[nH]c(=S)n2CCc2ccc(C)cc2)C1,.,.,/,/,/
Cc1ccc(NS(=O)(=O)c2c(C)nc3sc(C)c(C)n3c2=O)cc1F,21µM,.,.,.,/
O=C(Nc1ccc(Cl)c(S(=O)(=O)N2CCOCC2)c1)C1CCCC1,23µM,.,.,/,/
O=C(Nc1ccc(F)c(Cl)c1)c1nsc(Cl)c1Cl,.,.,3.2µM,.,.
COCCCNC(=O)c1nn(C)c2c1CS(=O)(=O)c1ccccc1-2,.,.,.,.,/
Cc1nc(-c2cccc(F)c2)sc1CCNC(=O)c1c(F)cccc1Cl,/,.,.,.,/
COc1ccc(NC(=S)Nc2ccc(C)c(S(=O)(=O)N3CCCCC3)c2)cc1,/,/,/,.,.
COc1ccc(-c2ccc3ncnc(NCCc4cnc[nH]4)c3c2)cc1OC,.,?,/,/,/
